Screening data: PubChem BioAssay, National Center for Advancing Translational Sciences (NCATS)
This is a sample that favours compounds with a hit; in the whole collection about 2.3% have one here.
Giardia killer: kills Giardia lamblia; activity change, % at 7.66 µM, hits read low; hit rate 0.15% among 340,000; Giardia lamblia trophozoite viability; in the data active = activity change below about -80%; inconclusive = between about -30% and that limit;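 also: parasites exposed to compound for two days anaerobically before the ATP read; % is scaled to controls: 0 for no effect and ±100 for the full control effect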
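Media and compound were dispensed first, then trophozoites at 100 cells/well; plates sat 48 hrs at 37 deg C without oxygen before ATP luminescence reagent was added and read after 15-30 min at room temperature.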
TRPV1 ag: agonists of human vanilloid receptor 1 (TRPV1); hit rate 0.19% among 320,000; TRPV1-expressing cells, Fluo-8 calcium influx, agonist mode; activation, % at 8.33 µM; Q8NER1; in the data active = activation above about 80%; inconclusive = between about 30% and that limit; also: 0% is about no effect
Target sequence (Q8NER1 whole entry, looked up): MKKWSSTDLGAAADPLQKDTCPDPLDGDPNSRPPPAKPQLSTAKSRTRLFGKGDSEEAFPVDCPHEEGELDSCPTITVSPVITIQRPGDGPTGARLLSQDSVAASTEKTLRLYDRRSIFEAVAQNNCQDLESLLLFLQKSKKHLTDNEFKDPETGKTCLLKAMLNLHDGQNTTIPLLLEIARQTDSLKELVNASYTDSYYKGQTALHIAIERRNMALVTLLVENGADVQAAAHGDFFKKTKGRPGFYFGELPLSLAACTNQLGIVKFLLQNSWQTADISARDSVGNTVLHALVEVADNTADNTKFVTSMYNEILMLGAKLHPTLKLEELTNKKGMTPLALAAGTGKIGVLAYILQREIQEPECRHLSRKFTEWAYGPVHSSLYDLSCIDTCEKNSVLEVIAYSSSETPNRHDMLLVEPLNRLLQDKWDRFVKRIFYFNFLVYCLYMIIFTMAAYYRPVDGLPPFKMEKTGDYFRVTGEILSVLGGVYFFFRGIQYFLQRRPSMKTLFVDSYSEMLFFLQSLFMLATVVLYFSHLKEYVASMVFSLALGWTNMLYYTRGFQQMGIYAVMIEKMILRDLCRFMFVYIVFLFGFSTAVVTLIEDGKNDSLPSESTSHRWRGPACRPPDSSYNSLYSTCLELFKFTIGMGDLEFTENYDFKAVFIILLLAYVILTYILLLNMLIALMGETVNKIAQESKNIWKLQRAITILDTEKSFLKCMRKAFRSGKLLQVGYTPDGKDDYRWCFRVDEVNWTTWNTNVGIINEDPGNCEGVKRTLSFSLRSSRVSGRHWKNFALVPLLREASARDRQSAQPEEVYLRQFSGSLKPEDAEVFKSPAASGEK
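Fluo-8 calcium influx in TRPV1-expressing cells, kinetic read (ex 480/em 520 nm). Compound added and read 3 min for agonist activity, followed by capsaicin at EC20 final and 2 min further read for enhancement.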
FUS yeast rescue: FUS proteinopathy suppression in yeast. Potency, µM (top dose mostly 76.6 µM), actives largely listed as activators. S. cerevisiae FUS-expressing, growth rescue, OD600, 24 h. AID 1347120. hit rate 0.24% among 390,000;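 also: potency is read from the fitted curve at half-maximal effect; plate controls were DMSO vehicle for no effect and reference control for full effect; nearly all actives have a fitted effect of over 55% in size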
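Read-out: OD at 600 nm after 24hr at 30C, reporting rescue of FUS-induced yeast toxicity. Cells at OD 0.005 in galactose (2%) minimal medium; compounds tested in a dilution series; CP55940 titration from 92uM final as control.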
ELG1 DNA repair: inhibitors of ELG1-dependent DNA repair in HEK293T cells; HEK293T ELG1-luciferase reporter, luminescence, 16 h; DNA damage induced by 5-fluorouridine; Potency, µM (top dose mostly 46.1 µM), for inactives: at the highest dose activity change, negative = inhibition, most hits filed as inhibitors; hit rate 2.3% among 330,000; AID 504467; also: potency is read from the fitted curve at half-maximal effect; % is scaled to controls: 0 for no effect and ±100 for the full control effect; nearly all actives have a fitted effect of over 55% in size
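DMSO vehicle served as the neutral condition. Each well held 2,000 cells given 5-fluorouridine plus compound; after 16 hr at 37 °C/5% CO2, ONE-Glo was added and luciferase measured 30 min later.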
TRPV1 potentiator: potentiators of human vanilloid receptor 1 (TRPV1) | Q8NER1 | TRPV1-expressing cells, Fluo-8 calcium influx, capsaicin EC20 potentiation | potentiation, % at 8.33 µM | hit rate 0.02% among 320,000; in the data active = potentiation above about 80%; inconclusive = between about 30% and that limit; also: 0% is about no effect
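TRPV1-expressing cells were cultured overnight at 35.5C and loaded with Fluo-8 calcium dye for 40 to 90 min at room temperature. After a 10 s baseline, compound was added and calcium influx was read kinetically for 3 min (ex 480/em 520 nm).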
Starred values were filed as active, the others as inactive; i = inactive; ? = inconclusive; nt = no result shown. Unless noted, calls follow the shape of the dose curve; as a rule, active = well fitted curve in the direction sought with a large enough effect; inconclusive = small, poorly fitted or top-dose-only effect, or another doubt; inactive = no such curve, though single readings can be large; an effect the other way counts as inactive or inconclusive.

SMILES | Giardia killer | TRPV1 ag | FUS yeast rescue | ELG1 DNA repair | TRPV1 potentiator
COc1ccc(C(=O)N2CCN(c3ccc(NC(=O)Cc4ccccc4)cc3)CC2)cc1 | 8.0 | 0.8 | i | 9.2µM* | 4.5
COC(=O)c1cc2sc(C)cc2n1Cc1cccc(OC)c1 | nt | nt | i | nt | nt
Cc1nnsc1C(=O)Nc1ccc(S(=O)(=O)N2CCCC(C)C2)cc1 (stereo not drawn) | -22.0 | 21.3 | i | -16.8% | -21.7
CC1CCN(C(=O)c2scc3c2OCCO3)CC1 | 7.0 | 5.5 | i | 18.4µM* | 1.4
Cc1ccccc1CN1C(=O)c2ccccc2S(=O)c2ccc(C(=O)NC3CCC(C)CC3)cc21 (stereo not drawn) | nt | nt | i | nt | nt
COc1ccc(NC(=O)c2oc3ccc(S(=O)(=O)N4CCC5(CC4)OCCO5)cc3c2C)cc1 | -10.7 | 4.9 | ? | 5.8µM* | -4.7
COc1ccnc(Oc2ccccc2)c1C(=O)N/C=N/OCc1ccc(F)cc1Cl | -0.9 | 18.1 | ? | 18.4µM* | 5.0
Cc1ccc(NC(=O)c2cc(S(=O)(=O)N3CCOCC3)cs2)cc1 | -5.4 | 81.3* | i | 10.9% | -9.3
Cc1ccc(Nc2nc(N3CCOCC3)nc(N3CCOCC3)n2)cc1C | -3.5 | -3.1 | i | ? | 2.0
CC1CCCN(CCOCCOc2ccc(Cl)cc2Br)C1 (stereo not drawn) | 13.3 | 8.0 | 7.08µM* | -2.1% | -10.0
CCOC(=O)c1c(NC(=O)COC(=O)c2ccccc2NC)sc(C(=O)N(C)C)c1C | -5.0 | 0.9 | i | 18.3µM* | 9.3
COc1ccccc1C(=O)Nc1ccc(S(=O)(=O)N2CCCCC2c2cccnc2)cc1 (stereo not drawn) | 19.1 | nt | i | 23.1µM* | nt
COc1cc(C(C(=O)NC2CCCCC2)N(C(=O)Cc2c[nH]c3ccccc23)c2ccccc2C)cc(OC)c1OC (stereo not drawn) | -22.8 | -2.0 | 22.4µM* | -0.1% | -2.0
Cc1ccc2cc(C#N)c(N3CCCN(S(=O)(=O)c4ccccc4)CC3)nc2c1 | 8.9 | 3.9 | i | -2.0% | 3.1
CN1C(=O)/C(=C/c2ccccc2Cl)Sc2ccc(C(=O)N3CCCC3)cc21 | -15.5 | 13.6 | ? | ? | -1.2
CN(C)c1ccc(CNC(=O)c2cc3cc(S(=O)(=O)N4CCCCC4)ccc3n2C)cc1 | nt | nt | 8.91µM* | nt | nt
Cc1ccccc1C(c1c(C)n(C)n(-c2ccccc2)c1=O)c1c(C)n(C)n(-c2ccccc2)c1=O | nt | nt | i | nt | nt
Cn1c(/C(C#N)=C/c2ccccc2Br)nc2ccccc21 | nt | nt | i | nt | nt
C[C@H](NC(=O)c1ccccc1)C(=O)Nc1nc(-c2ccccn2)cs1 | -2.9 | 0.9 | i | 7.3µM* | 14.6
Cc1ccc(NC(=O)C2CCCN2S(=O)(=O)c2cccc3cccnc23)cc1C (stereo not drawn) | nt | nt | i | nt | nt
O=C(OCC#CCSc1nnc(-c2cccc3ccccc23)o1)c1ccc(F)cc1F | nt | nt | i | nt | nt
CCc1cccc(NC(=O)CN2CCCN(Cc3cccc(C)c3)S2(=O)=O)c1 | nt | nt | i | nt | nt
N#C/C(=C\c1cc2ccccc2nc1N1CCOCC1)C(=O)Nc1ccc(N2CCOCC2)cc1 | 1.4 | ? | nt | 11.6µM* | -3.8
Cc1ccc(-c2nc(-c3cccnc3)sc2CC(=O)O)cc1 | -8.8 | -0.1 | i | 0.0% | 0.7
COc1ccccc1NS(=O)(=O)c1cc(NC(=O)CCc2nc3ccccc3c(=O)[nH]2)ccc1C | 5.2 | -8.4 | ? | 13µM* | 26.4
SMILES | Giardia killer | TRPV1 ag | FUS yeast rescue | ELG1 DNA repair | TRPV1 potentiator
COc1ccc2c(c1)CC(C(=O)Nc1cc(Cl)ccc1C)CO2 (stereo not drawn) | nt | nt | i | nt | nt
COC(=O)c1cn(-c2ccccc2)nc1-c1ccc(OC)cc1 | 17.5 | 21.3 | i | 25.9µM* | 20.8
COc1ccc(Cn2ccnc2SCC(=O)Nc2ccc3c(c2)OCCO3)cc1 | nt | nt | i | nt | nt
Cc1nc(-c2ccc(S(=O)(=O)NCc3ccccc3Cl)cc2)co1 | nt | nt | i | nt | nt
Cn1c(=O)c2c(nc(NCCCO)n2C/C=C/c2ccccc2)n(C)c1=O | -4.1 | -5.2 | i | 11.6µM* | -2.1
CCOC(=O)N1CCC(NC(=O)C2CCCN(Cc3nc(-c4cccc(Cl)c4)oc3C)C2)CC1 (stereo not drawn) | 0.5 | 3.2 | i | 9.2µM* | 2.1
COc1ccc(NC(=O)c2nnn(Cc3ccc(Br)cc3F)c2N)c(OC)c1 | nt | nt | i | nt | nt
CC(C)c1ccc(NC(=O)CCS(=O)(=O)c2ccc3c(c2)CC(=O)N3C)cc1 | nt | nt | i | nt | nt
